Results from article PMC7862700, “An all-to-all approach to the identification of sequence-specific readers for epigenetic DNA modifications on cytosine”.

Experiments:
Experiment in all cases: DAPPL (digital affinity profiling via proximity ligation, sequencing); 10 mM Tris-HCl pH 7.5, 50 mM NaCl, 1 mM DTT, 4% glycerol, room temperature, 30 min; GST-TFs on glutathione beads, 16-mer random dsDNA library, 0.1% formaldehyde crosslink after washing; high values mean tight binding
FLI1 = target: T1, FLI1 (Homo sapiens, UniProt Q01543 1-452); details: protein: recombinant; tags: N-terminal GST; dsDNA, one strand shown
T1 sequence: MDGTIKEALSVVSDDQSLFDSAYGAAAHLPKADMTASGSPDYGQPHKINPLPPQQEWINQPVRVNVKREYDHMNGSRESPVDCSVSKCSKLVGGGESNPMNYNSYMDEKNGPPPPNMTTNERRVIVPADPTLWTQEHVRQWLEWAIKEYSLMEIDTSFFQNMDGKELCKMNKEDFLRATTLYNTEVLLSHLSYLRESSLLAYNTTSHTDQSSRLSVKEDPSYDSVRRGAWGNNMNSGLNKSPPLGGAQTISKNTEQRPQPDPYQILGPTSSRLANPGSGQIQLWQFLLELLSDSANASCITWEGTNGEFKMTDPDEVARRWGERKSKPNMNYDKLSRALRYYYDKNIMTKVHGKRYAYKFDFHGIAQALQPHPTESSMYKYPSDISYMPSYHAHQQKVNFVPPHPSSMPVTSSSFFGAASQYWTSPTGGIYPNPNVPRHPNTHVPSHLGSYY
In short: (§1)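 Human transcription factors were made in yeast as GST fusions, captured on glutathione beads and barcoded with DNA. With a tag-only sample included, the pool was incubated with 200 nmole of a random double-stranded 16-mer DNA library in Tris/NaCl/DTT/glycerol buffer at room temperature for 30 min, then crosslinked with 0.1% formaldehyde after washing, ligated by proximity, amplified and sequenced. For binding signal, each hexamer's read frequency for a factor is divided by its frequency for the tag-only sample.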

ELK1 = target: T2, ELK1 (Homo sapiens, UniProt P19419 1-428); details: protein: recombinant; tags: N-terminal GST; dsDNA, one strand shown
T2 sequence: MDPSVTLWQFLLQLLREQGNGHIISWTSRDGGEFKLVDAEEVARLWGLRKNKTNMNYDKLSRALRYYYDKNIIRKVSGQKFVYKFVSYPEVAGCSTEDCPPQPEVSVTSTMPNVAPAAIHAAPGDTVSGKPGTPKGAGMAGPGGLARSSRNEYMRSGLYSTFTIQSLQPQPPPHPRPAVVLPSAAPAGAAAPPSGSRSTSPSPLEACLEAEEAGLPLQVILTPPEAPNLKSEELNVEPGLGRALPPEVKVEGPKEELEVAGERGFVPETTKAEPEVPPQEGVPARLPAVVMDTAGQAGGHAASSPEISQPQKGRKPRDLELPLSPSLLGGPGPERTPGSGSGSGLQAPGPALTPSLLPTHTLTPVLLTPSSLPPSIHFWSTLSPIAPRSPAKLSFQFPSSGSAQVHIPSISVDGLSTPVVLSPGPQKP
In short: as §1

GABPA = target: T3, GABPA (Homo sapiens, UniProt Q06546 1-454); details: protein: recombinant; tags: N-terminal GST; dsDNA, one strand shown
T3 sequence: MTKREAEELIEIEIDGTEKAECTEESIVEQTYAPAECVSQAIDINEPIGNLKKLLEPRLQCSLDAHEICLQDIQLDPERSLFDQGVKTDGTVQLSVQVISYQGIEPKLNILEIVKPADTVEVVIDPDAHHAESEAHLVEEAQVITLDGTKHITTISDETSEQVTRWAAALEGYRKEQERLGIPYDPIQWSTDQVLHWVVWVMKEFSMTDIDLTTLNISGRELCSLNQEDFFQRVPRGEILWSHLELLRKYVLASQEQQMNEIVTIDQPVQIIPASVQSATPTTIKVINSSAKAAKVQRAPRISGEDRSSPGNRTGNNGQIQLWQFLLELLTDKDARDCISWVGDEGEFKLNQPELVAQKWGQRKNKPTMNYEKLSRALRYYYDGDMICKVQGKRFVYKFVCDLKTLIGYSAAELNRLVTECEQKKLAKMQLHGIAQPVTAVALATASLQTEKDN
In short: as §1

ERG = target: T4, ERG (Homo sapiens, UniProt P11308 1-479); details: protein: recombinant; tags: N-terminal GST; dsDNA, one strand shown
T4 sequence: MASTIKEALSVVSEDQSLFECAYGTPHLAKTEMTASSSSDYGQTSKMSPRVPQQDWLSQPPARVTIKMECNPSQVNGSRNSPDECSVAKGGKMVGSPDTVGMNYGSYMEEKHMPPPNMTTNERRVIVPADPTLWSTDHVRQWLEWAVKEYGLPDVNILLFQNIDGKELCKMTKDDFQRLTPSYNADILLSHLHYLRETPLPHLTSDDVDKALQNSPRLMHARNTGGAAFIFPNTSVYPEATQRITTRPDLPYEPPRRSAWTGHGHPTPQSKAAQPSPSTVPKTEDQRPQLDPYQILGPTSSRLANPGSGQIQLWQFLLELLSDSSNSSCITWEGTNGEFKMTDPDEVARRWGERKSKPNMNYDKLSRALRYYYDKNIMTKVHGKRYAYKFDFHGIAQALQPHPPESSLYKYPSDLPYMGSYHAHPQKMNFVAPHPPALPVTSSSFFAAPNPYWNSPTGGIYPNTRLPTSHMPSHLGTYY
In short: as §1

ELF1 = ELF1 (Homo sapiens, UniProt P32519 1-619); details: protein: recombinant; tags: N-terminal GST; dsDNA, one strand shown
In short: as §1

EHF = target: T5, EHF (Homo sapiens, UniProt Q9NZC4 1-300); details: protein: recombinant; tags: N-terminal GST; dsDNA, one strand shown
T5 sequence: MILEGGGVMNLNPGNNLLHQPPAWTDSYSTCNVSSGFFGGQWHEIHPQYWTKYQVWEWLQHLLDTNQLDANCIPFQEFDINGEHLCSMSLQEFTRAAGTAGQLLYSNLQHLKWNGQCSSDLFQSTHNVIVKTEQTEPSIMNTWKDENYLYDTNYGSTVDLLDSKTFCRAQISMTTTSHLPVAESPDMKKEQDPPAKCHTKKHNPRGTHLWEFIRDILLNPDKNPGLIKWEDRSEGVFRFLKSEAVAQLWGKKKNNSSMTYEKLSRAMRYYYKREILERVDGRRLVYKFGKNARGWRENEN
In short: as §1

SPI1 = SPI1 (Homo sapiens, UniProt P17947 1-270); details: protein: recombinant; tags: N-terminal GST; dsDNA, one strand shown
In short: as §1

SPIB = SPIB (Homo sapiens, UniProt Q01892 1-262); details: protein: recombinant; tags: N-terminal GST; dsDNA, one strand shown
In short: as §1

ELK3 = target: T6, ELK3 (Homo sapiens, UniProt P41970 1-407); details: protein: recombinant; tags: N-terminal GST; dsDNA, one strand shown
T6 sequence: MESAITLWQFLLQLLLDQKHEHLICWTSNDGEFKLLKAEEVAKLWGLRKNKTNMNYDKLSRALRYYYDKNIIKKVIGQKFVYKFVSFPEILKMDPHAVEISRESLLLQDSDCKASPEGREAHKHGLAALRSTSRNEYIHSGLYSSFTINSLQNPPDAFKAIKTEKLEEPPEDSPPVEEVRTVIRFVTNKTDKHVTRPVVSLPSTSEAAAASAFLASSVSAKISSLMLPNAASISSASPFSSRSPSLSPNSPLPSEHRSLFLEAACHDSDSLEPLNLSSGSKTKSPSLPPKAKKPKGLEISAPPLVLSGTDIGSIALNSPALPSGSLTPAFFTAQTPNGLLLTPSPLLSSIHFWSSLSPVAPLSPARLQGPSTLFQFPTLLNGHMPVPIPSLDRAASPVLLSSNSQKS
In short: as §1

FEV = target: T7, FEV (Homo sapiens, UniProt Q99581 1-238); details: protein: recombinant; tags: N-terminal GST; dsDNA, one strand shown
T7 sequence: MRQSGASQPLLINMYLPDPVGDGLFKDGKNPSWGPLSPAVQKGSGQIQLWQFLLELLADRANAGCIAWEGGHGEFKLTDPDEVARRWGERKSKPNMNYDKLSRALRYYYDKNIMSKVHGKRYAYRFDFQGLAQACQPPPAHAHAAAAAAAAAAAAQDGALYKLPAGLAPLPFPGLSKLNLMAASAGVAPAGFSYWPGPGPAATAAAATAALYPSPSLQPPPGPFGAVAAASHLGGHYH
In short: as §1

ETV5 = ETV5 (Homo sapiens, UniProt P41161 1-510); details: protein: recombinant; tags: N-terminal GST; dsDNA, one strand shown
In short: as §1

HSF1 = HSF1 (Homo sapiens, UniProt Q00613 1-529); details: protein: recombinant; tags: N-terminal GST; chain copies: 3; dsDNA, one strand shown
In short: as §1

SPIC = target: T8, SPIC (Homo sapiens, UniProt Q8N5J4 1-248); details: protein: recombinant; tags: N-terminal GST; dsDNA, one strand shown
T8 sequence: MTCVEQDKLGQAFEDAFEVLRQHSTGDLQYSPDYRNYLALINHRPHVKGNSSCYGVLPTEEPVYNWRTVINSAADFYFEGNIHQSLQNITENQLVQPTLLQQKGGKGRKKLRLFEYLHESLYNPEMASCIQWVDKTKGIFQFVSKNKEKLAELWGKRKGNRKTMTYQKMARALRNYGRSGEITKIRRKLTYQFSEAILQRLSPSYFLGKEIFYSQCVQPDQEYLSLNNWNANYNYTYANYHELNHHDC
In short: as §1

ELF4 = ELF4 (Homo sapiens, UniProt Q99607 1-663); details: protein: recombinant; tags: N-terminal GST; dsDNA, one strand shown
In short: as §1

ELK4 = target: T9, ELK4 (Homo sapiens, UniProt P28324-2 1-405); details: protein: recombinant; tags: N-terminal GST; dsDNA, one strand shown
T9 sequence: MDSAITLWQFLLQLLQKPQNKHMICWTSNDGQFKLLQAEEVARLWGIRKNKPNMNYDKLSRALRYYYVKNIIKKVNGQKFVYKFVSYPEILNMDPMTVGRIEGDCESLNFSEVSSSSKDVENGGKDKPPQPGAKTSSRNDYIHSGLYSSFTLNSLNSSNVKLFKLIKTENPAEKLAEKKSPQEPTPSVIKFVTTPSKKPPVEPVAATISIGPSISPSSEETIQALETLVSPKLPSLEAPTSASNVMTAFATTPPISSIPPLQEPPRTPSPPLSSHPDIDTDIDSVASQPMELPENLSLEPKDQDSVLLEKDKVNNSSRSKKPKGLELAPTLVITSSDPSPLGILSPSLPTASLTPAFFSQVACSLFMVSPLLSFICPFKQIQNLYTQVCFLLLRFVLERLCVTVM
In short: as §1

ETV2 = target: T10, ETV2 (Homo sapiens, UniProt O00321 1-342); details: protein: recombinant; tags: N-terminal GST; dsDNA, one strand shown
T10 sequence: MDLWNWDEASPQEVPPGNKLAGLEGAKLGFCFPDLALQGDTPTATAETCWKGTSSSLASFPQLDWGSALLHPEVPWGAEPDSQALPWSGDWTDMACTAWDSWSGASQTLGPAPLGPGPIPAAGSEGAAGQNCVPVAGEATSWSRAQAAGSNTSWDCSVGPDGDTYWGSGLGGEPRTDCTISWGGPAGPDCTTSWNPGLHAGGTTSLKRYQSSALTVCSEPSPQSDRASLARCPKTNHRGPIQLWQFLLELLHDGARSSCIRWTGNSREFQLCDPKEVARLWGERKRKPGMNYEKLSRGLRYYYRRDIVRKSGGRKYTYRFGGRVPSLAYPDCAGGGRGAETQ
In short: as §1

ELF3 = target: T11, ELF3 (Homo sapiens, UniProt P78545 1-371); details: protein: recombinant; tags: N-terminal GST; dsDNA, one strand shown
T11 sequence: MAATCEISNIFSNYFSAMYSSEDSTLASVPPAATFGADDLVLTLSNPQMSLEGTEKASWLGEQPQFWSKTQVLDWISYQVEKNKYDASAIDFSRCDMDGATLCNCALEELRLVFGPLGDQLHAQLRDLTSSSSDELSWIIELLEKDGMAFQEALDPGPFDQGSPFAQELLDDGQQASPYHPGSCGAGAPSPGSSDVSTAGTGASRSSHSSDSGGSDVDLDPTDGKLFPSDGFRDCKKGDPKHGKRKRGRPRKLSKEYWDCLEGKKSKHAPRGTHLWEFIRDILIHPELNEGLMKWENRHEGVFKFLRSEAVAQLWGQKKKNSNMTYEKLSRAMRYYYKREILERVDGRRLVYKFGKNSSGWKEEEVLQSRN
In short: as §1

CRX = CRX (Homo sapiens, UniProt O43186 1-299); details: protein: recombinant; tags: N-terminal GST; dsDNA, one strand shown
In short: as §1

ETV1 = ETV1 (Homo sapiens, UniProt P50549 1-477); details: protein: recombinant; tags: N-terminal GST; dsDNA, one strand shown
In short: as §1

Chain of SPIB (Q01892 whole entry): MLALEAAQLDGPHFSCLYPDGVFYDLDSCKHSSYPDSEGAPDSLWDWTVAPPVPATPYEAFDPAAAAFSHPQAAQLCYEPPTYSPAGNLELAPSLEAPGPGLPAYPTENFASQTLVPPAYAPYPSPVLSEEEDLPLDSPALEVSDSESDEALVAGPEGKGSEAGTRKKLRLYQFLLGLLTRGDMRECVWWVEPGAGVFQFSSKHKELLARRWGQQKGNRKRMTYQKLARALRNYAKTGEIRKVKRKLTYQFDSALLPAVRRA
Chain of ETV5 (P41161 whole entry): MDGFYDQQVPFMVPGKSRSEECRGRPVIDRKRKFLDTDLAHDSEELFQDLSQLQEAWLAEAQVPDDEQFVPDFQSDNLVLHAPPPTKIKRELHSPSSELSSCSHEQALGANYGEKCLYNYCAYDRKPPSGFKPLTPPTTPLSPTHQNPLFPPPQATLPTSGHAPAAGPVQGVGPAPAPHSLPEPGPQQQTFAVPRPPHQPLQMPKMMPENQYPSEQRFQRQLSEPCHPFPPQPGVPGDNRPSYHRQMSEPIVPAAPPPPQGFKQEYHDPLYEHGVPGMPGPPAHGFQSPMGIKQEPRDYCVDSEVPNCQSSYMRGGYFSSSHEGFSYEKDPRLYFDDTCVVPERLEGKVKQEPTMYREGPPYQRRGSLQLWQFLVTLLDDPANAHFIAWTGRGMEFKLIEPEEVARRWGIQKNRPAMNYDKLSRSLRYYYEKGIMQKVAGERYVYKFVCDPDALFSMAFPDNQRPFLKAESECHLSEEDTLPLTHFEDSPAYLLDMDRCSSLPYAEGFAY
Chain of ETV1 (P50549 whole entry): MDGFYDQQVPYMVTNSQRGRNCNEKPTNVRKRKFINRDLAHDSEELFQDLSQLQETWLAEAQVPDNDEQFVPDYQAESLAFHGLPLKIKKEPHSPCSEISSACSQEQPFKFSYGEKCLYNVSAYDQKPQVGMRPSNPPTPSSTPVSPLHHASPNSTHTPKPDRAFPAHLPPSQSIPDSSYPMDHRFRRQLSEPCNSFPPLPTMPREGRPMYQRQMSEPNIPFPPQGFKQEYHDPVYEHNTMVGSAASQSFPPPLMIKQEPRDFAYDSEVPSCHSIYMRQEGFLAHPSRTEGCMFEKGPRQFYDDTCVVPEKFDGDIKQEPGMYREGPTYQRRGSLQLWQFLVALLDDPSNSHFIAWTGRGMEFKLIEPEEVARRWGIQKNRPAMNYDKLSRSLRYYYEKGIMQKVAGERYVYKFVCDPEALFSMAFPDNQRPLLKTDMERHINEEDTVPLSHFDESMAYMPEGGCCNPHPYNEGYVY
Chain of ELF1 (P32519 whole entry): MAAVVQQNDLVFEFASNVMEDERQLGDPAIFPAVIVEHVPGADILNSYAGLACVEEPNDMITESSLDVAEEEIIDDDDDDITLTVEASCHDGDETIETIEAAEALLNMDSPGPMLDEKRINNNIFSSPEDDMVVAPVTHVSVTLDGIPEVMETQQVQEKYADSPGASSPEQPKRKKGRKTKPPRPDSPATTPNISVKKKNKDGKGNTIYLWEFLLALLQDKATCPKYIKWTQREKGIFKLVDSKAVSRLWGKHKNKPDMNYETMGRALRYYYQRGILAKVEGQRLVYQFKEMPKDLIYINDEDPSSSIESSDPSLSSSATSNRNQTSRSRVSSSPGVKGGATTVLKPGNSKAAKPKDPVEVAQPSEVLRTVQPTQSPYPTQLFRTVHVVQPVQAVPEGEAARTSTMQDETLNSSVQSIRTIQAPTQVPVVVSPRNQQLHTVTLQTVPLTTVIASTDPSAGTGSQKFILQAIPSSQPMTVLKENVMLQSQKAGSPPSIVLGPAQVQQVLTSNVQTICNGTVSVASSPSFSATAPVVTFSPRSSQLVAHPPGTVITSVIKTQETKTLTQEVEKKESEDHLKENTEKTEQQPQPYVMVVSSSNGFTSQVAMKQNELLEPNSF
Chain of CRX (O43186 whole entry): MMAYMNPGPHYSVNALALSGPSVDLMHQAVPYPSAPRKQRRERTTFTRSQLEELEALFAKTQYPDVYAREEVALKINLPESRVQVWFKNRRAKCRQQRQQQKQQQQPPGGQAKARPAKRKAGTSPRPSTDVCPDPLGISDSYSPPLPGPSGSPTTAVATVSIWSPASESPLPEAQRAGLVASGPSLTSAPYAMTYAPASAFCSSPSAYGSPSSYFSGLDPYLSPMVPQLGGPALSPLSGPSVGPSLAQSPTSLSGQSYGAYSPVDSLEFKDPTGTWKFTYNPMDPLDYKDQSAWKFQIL
Chain of ELF4 (Q99607 whole entry): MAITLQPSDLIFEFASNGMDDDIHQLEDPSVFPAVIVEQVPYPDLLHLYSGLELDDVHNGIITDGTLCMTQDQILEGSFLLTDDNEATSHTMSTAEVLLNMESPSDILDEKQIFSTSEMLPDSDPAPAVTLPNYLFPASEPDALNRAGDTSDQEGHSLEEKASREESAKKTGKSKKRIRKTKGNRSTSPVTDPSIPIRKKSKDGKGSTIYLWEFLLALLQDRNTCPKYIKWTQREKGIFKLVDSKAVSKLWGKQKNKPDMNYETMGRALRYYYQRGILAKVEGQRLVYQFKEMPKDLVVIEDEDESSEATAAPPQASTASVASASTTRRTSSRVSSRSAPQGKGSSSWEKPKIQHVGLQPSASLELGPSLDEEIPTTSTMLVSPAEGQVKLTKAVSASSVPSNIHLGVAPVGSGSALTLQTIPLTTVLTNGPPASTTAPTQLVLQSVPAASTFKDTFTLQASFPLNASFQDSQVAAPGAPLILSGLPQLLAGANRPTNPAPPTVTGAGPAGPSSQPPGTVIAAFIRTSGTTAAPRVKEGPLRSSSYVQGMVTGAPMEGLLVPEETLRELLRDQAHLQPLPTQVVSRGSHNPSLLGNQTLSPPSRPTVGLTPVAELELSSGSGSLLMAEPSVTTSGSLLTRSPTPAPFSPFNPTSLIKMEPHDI
Chain of HSF1 (Q00613 whole entry): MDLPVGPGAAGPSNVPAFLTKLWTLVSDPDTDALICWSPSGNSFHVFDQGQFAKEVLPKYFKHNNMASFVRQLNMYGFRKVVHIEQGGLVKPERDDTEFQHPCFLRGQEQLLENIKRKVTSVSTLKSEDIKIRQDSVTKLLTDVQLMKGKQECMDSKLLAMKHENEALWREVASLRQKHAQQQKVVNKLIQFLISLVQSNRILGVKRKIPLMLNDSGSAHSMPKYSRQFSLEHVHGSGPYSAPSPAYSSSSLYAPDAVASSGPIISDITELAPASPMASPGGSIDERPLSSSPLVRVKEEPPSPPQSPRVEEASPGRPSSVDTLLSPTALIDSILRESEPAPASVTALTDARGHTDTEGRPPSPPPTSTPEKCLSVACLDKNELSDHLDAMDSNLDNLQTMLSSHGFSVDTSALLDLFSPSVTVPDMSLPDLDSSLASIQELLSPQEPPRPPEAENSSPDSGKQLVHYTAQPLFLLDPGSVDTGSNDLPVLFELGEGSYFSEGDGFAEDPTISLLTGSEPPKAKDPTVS

With AAGCTA the binding signal (FLI1) was 1.16 fold enrichment (6-mer frequency, TF over GST control), the binding signal (ELK1) was 1.13 fold enrichment (6-mer frequency, TF over GST control) and the binding signal (GABPA) was 1.08 fold enrichment (6-mer frequency, TF over GST control). The binding signal (ERG) was 1.13 fold enrichment (6-mer frequency, TF over GST control), the binding signal (ELF1) was 1.11 fold enrichment (6-mer frequency, TF over GST control) and the binding signal (EHF) was 1.19 fold enrichment (6-mer frequency, TF over GST control). For the same sequence, the binding signal (SPI1) was 1.04 fold enrichment (6-mer frequency, TF over GST control), the binding signal (SPIB) was 1.2 fold enrichment (6-mer frequency, TF over GST control) and the binding signal (ELK3) was 1.21 fold enrichment (6-mer frequency, TF over GST control). For the same sequence, the binding signal (FEV) was 1.13 fold enrichment (6-mer frequency, TF over GST control), the binding signal (ETV5) was 1.17 fold enrichment (6-mer frequency, TF over GST control) and the binding signal (HSF1) was 1.29 fold enrichment (6-mer frequency, TF over GST control). For the same sequence, the binding signal (SPIC) was 1.13 fold enrichment (6-mer frequency, TF over GST control), the binding signal (ELF4) was 1.2 fold enrichment (6-mer frequency, TF over GST control) and the binding signal (ELK4) was 1.17 fold enrichment (6-mer frequency, TF over GST control). For the same sequence, the binding signal (ETV2) was 1.12 fold enrichment (6-mer frequency, TF over GST control), the binding signal (ELF3) was 1.2 fold enrichment (6-mer frequency, TF over GST control) and the binding signal (CRX) was 1.58 fold enrichment (6-mer frequency, TF over GST control). For the same sequence, the binding signal (ETV1) was 1.17 fold enrichment (6-mer frequency, TF over GST control).
